From PubChem BioAssay (Tox21)
Where “and” joins values, the source holds several entries; their conditions need not be identical. Identical values can stand only once. Records with an inconclusive call do not appear. Calls of active or inactive are those of the source. Unless noted, calls follow the shape of the dose curve; as a rule, active = well fitted curve in the direction sought with a large enough effect in the repeat runs; inconclusive = weak or mixed curves; inactive = no such curve, though single readings can be large; an effect the other way counts as inactive or inconclusive.

Tests used:
[1] = target: Acetylcholinesterase (Homo sapiens) (UniProt P22303); test: Acetylcholinesterase (AChE) small molecule antagonists: enzyme-based qHTS assay (AID 1347397; calls by dose curve; also: nearly all actives have a fitted effect of over 55% in size); settings: Potency: AChE enzyme activity inhibition; outcome: AChE enzyme activity inhibition; series mostly up to 115 µM
How it was run: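 Human recombinant acetylcholinesterase; substrate acetylthiocholine; thiocholine quantified with DTNB (colorimetric). Compound preincubation 30 min RT; reaction 10 min RT.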

[2] = target: Acetylcholinesterase (Homo sapiens) (UniProt P22303); test: Acetylcholinesterase (AChE) small molecule antagonists: fluorescence cell-based qHTS assay (AID 1347398; calls by dose curve; also: nearly all actives have a fitted effect of over 50% in size); settings: SH-SY5Y cells; Potency: AChE activity; outcome: AChE activity; series mostly up to 115 µM
How it was run: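 Thiocholine generated from acetylthiocholine by SH-SY5Y cell AChE is detected with Thiolite Green (Ex/Em 490/520 nm) after 40 min at room temperature, following 30 min compound pretreatment at 37 C.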

[3] = target: Acetylcholinesterase (Homo sapiens) (UniProt P22303); test: Acetylcholinesterase (AChE) small molecule antagonists: enzyme-based qHTS assay with human liver microsomes (AID 1347399; calls by dose curve; also: nearly all actives have a fitted effect of over 60% in size); settings: Potency: qHTS inhibition; outcome: qHTS inhibition; series mostly up to 115 µM
How it was run: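 Recombinant human AChE (50 mU/mL in the enzyme mix) and human liver microsomes (0.25 mg/mL final) were preincubated with compound and NADPH (0.25 mg/mL final) for 30 min at 37 C. Acetylthiocholine/DTNB was then added; thiocholine was read colorimetrically after 10 min at room temperature.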

[4] = target: Cytochrome P450 2C19 (Homo sapiens) (UniProt P33261); test: Cytochrome P450 Family 2 Subfamily C Member 19 (CYP2C19) small molecule antagonists: luciferase reporter qHTS assay (AID 1671197); settings: P450-Glo CYP2C19 enzyme, luciferin luminescence, 1 h; series mostly up to 115 µM; also: nearly all actives have a fitted effect of over 65% in size; also: potency is read from the fitted curve at half-maximal effect
How it was run: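 P450-Glo CYP2C19 screening system; proluciferin substrate; DMSO compound stocks; 10 min RT preincubation; NADPH regeneration, 1 h at 37C; luciferin detection reagent, 20 min RT; luminescence as RLU.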

[5] = target: Cytochrome P450 2C9 (Homo sapiens) (UniProt P11712); test: Cytochrome P450 Family 2 Subfamily C Member 9 (CYP2C9) small molecule antagonists: luciferase reporter qHTS assay (AID 1671198); settings: P450-Glo CYP2C9 enzyme assay, luciferin luminescence; series mostly up to 115 µM; also: nearly all actives have a fitted effect of over 50% in size; also: potency is read from the fitted curve at half-maximal effect
How it was run: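 CYP2C9 activity was measured with a P450-Glo proluciferin substrate. Enzyme–substrate mix was held with compound for 10 min at room temperature, then NADPH regeneration solution was added for 1 h at 37C. Luciferin product was read as luminescence.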

[6] = target: Cytochrome P450 1A2 (Homo sapiens) (UniProt P05177); test: Cytochrome P450 Family 1 Subfamily A Member 2 (CYP1A2) small molecule antagonists: luciferase reporter qHTS assay (AID 1671199); settings: P450-Glo CYP1A2 enzyme, luciferin luminescence, 1 h; series mostly up to 115 µM; also: nearly all actives have a fitted effect of over 50% in size; also: potency is read from the fitted curve at half-maximal effect
How it was run: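 Inhibition of CYP1A2 conversion of proluciferin to luciferin, detected by luminescence. Reaction run 1 h at room temperature with NADPH regeneration after brief compound preincubation.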

[7] = target: Voltage-gated inwardly rectifying potassium channel KCNH2 (Homo sapiens) (UniProt Q12809); test: Human Ether-a-go-go-Related Gene (hERG) channel small molecule antagonists: fluorescence cell-based qHTS assay (AID 1671200); settings: hERG-U2OS cells, FluxOR thallium flux fluorescence; series mostly up to 76.8 µM;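 also: hERG-expressing U2OS cells given a thallium stimulus after FluxOR II dye loading; nearly all actives have a fitted effect of over 50% in size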
How it was run: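 hERG-U2OS cells plated overnight at 37 C, loaded with FluxOR II dye 1 h at RT in dark; after 10 min, thallium stimulus added. Fluorescence (480/540 nm) read kinetically for 2 min at 1 s intervals.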

[8] = target: Cytochrome P450 3A4 (Homo sapiens) (UniProt P08684); test: Cytochrome P450 Family 3 Subfamily A Member 4 (CYP3A4) small molecule antagonists: luciferase reporter qHTS assay (AID 1671201); settings: P450-Glo CYP3A4 enzyme, luciferin luminescence, 1 h; series mostly up to 115 µM; also: nearly all actives have a fitted effect of over 50% in size
How it was run: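 P450-Glo CYP3A4 luminescent assay: compounds preincubated 10 min at room temperature with enzyme and proluciferin substrate, NADPH regeneration added, 1 h room-temperature reaction, stopped with luciferin detection reagent; luminescence read after 20 min. Ketoconazole positive control.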

[9] = target: Cytochrome P450 2D6 (Homo sapiens) (UniProt P10635); test: Cytochrome P450 Family 2 Subfamily D Member 6 (CYP2D6) small molecule antagonists: luciferase reporter qHTS assay (AID 1671196); settings: P450-Glo CYP2D6 enzyme assay, luciferin luminescence, 1 h; series mostly up to 115 µM; also: nearly all actives have a fitted effect of over 50% in size; also: potency is read from the fitted curve at half-maximal effect
How it was run: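 P450-Glo format: CYP2D6 converts a proluciferin substrate to luciferin in an NADPH-driven reaction lasting 1 h at room temperature. Light output, proportional to CYP2D6 activity, reflects interference by test chemicals.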
% is scaled to controls: 0 for no effect and ±100 for the full control effect.

Sequence of Cytochrome P450 2C19 (Homo sapiens) (P33261 whole entry, looked up): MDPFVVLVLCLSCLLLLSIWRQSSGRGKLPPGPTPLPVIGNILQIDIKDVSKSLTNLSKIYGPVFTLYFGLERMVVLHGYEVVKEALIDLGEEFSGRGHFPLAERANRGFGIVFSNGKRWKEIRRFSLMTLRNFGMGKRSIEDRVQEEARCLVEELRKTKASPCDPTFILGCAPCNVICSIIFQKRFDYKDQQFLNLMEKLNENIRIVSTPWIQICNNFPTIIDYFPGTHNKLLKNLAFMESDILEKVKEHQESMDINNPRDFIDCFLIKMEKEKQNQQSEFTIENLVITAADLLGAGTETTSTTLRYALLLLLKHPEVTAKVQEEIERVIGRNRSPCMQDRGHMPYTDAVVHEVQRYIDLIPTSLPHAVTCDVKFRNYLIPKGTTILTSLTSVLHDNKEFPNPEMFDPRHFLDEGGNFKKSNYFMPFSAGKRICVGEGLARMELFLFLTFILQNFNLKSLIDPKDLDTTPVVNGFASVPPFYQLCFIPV
Sequence of Acetylcholinesterase (Homo sapiens) (P22303 whole entry, looked up): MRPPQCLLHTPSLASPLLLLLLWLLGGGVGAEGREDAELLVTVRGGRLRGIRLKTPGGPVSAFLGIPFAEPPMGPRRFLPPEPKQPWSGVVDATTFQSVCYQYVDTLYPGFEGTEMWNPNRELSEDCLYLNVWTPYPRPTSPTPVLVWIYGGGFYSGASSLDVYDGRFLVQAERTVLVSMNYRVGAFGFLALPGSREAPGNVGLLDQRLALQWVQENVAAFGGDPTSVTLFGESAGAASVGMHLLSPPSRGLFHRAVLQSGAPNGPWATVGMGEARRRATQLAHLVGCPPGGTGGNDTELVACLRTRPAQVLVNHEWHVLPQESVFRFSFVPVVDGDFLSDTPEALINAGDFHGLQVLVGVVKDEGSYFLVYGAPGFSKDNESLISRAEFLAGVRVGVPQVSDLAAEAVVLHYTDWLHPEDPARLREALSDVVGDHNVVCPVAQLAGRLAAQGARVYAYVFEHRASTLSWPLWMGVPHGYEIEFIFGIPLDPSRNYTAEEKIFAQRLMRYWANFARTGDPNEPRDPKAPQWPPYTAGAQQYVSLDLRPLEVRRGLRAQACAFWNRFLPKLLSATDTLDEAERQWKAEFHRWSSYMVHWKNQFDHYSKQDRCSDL
Sequence of Cytochrome P450 2D6 (Homo sapiens) (P10635 whole entry, looked up): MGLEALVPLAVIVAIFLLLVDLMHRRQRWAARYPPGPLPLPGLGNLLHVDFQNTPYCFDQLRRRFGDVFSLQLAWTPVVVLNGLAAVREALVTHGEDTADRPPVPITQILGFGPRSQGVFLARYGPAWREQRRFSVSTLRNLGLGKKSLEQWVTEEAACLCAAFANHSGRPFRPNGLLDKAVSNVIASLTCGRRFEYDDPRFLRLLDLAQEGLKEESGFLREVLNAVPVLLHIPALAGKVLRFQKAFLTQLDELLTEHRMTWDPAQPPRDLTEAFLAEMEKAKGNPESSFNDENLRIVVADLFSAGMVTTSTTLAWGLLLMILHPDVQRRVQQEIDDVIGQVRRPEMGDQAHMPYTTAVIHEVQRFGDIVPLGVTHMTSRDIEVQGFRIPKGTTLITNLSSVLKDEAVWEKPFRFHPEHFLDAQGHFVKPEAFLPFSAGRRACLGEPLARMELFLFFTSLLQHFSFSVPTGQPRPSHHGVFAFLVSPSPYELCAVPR
Sequence of Cytochrome P450 1A2 (Homo sapiens) (P05177 whole entry, looked up): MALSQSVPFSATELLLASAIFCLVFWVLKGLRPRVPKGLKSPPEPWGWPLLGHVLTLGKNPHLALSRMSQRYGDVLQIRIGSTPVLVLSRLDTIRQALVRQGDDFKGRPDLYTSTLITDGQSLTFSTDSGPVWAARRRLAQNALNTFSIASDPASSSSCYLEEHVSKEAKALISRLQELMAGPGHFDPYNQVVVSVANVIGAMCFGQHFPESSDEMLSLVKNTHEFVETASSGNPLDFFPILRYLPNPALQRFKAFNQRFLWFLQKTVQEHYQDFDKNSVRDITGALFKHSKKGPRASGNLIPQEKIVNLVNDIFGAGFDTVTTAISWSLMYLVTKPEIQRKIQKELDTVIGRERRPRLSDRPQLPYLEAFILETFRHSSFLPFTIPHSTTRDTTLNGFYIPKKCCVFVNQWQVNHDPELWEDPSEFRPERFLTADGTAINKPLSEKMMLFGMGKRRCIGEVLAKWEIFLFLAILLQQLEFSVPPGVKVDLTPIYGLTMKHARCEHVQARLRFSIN
Sequence of Cytochrome P450 2C9 (Homo sapiens) (P11712 whole entry, looked up): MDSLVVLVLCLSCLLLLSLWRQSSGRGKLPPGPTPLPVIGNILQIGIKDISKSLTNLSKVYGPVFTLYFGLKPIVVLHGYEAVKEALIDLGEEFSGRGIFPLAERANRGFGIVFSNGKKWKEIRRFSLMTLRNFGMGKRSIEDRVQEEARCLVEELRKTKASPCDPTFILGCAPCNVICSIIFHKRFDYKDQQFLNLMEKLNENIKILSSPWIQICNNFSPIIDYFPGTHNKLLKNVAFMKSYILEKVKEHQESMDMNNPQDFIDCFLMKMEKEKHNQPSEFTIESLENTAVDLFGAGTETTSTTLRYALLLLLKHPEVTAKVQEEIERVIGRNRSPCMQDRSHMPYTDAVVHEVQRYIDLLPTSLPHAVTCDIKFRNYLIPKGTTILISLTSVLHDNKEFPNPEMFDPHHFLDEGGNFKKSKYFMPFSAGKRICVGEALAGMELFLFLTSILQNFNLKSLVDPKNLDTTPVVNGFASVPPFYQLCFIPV
Sequence of Voltage-gated inwardly rectifying potassium channel KCNH2 (Homo sapiens) (Q12809 whole entry, looked up): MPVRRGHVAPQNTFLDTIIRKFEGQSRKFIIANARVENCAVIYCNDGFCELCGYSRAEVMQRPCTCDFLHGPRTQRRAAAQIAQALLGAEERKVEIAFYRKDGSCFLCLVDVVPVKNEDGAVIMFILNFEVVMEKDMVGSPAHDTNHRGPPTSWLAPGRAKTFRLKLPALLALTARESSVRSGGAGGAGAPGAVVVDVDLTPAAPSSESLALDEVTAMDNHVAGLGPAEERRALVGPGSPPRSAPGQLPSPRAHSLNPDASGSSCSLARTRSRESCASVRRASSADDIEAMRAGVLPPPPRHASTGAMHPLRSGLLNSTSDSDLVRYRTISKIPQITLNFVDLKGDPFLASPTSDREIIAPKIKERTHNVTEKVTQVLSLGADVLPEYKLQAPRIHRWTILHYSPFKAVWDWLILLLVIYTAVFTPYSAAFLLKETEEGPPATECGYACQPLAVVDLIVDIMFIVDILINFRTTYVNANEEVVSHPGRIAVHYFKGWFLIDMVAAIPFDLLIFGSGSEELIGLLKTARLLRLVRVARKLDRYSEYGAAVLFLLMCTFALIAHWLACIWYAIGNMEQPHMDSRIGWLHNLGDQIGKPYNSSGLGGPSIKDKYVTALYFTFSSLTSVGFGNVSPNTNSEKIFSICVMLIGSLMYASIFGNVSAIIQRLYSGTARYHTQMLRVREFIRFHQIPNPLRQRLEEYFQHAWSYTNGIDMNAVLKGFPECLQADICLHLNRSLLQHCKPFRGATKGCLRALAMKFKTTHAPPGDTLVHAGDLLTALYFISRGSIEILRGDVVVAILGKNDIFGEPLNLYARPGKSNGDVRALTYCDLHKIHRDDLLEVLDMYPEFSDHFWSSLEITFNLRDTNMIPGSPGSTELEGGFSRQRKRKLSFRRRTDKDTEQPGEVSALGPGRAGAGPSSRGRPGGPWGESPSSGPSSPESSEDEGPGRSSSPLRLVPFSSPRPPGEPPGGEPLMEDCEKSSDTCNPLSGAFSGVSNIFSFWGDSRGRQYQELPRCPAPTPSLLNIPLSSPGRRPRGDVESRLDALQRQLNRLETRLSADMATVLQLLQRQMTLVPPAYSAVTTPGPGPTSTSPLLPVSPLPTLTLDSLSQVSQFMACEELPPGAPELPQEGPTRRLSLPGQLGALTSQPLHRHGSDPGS
Sequence of Cytochrome P450 3A4 (Homo sapiens) (P08684 whole entry, looked up): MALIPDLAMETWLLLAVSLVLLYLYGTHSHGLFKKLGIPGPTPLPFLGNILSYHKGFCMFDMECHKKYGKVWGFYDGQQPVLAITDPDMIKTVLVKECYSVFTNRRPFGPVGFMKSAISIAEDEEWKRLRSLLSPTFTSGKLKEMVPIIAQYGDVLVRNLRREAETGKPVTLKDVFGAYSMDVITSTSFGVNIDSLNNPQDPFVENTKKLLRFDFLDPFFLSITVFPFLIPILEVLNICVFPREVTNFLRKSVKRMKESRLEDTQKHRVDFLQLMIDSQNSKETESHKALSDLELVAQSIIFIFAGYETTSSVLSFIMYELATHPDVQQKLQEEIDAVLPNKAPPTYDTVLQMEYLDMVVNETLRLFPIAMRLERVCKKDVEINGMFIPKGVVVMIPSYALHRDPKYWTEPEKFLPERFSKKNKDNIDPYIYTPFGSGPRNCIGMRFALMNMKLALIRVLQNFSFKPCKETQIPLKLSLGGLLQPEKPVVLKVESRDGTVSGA

BrCCc1ccccc1
inactive: Potency [1] | Potency [2] | Potency [3] | Potency [4] | Potency [5] | Potency [6] | Potency [7] | Potency [8]

CCCOc1nn(C(=O)NS(=O)(=O)c2ccccc2C(=O)OC)c(=O)n1C
inactive: Potency [1] | Potency [2] | Potency [3] | Potency [9] | Potency [6] | Potency [7] | Potency [8]

COC1=CC(=O)O[C@@H](/C=C/c2ccccc2)C1
inactive: Potency [1] | Potency [2] | Potency [3] | Potency [7] | Potency [8]
active: Potency [4] 5.72 µM | Potency [5] 32.2 µM | Potency [6] 28.7 µM

C(COCC1CO1)OCC1CO1 (centres undefined)
inactive: Potency [1] | Potency [2] | Potency [3] | Potency [4] | Potency [5] | Potency [6] | Potency [7] | Potency [8]

CC(C)(C1CCC(O)CC1)C1CCC(O)CC1 (centres undefined)
inactive: Potency [1] | Potency [2] | Potency [3] | Potency [9] | Potency [6] | Potency [7] | Potency [8]

CCC(C(N)=O)N1CCCC1=O (centres undefined)
inactive: Potency [1] | Potency [2] | Potency [3] | Potency [4] | Potency [5] | Potency [6] | Potency [7] | Potency [8]

CCCOC(=O)Cc1ccc(OCC(=O)N(CC)CC)c(OC)c1
inactive: Potency [1] | Potency [2] | Potency [3] | Potency [4] | Potency [5] | Potency [6] | Potency [7]

CCCOC(=O)c1cncn1C(C)c1ccccc1 (centres undefined)
inactive: Potency [1] | Potency [2] | Potency [3] | Potency [7]
active: Potency [4] 2.45 µM | Potency [5] 13.8 µM | Potency [6] 17.4 µM

ClCC1CO1 (centres undefined)
active: Potency [4] 24.3 µM
inactive: Potency [1] | Potency [2] | Potency [3] | Potency [5] | Potency [6] | Potency [7] | Potency [8]

ClC(Cl)(Cl)Cl
inactive: Potency [1] | Potency [2] | Potency [3] | Potency [9] | Potency [5] | Potency [7] | Potency [8]

Cc1ccc(-c2nc3ccc(C)cn3c2CC(=O)N(C)C)cc1
active: Potency [6] 27.5 µM
inactive: Potency [1] | Potency [2] | Potency [3] | Potency [4] | Potency [5] | Potency [7]

Cc1ccc2c(c1)C1CN(C)CCC1N2 (centres undefined)
active: Potency [9] 4.25 µM
inactive: activity change, negative = inhibition [1] 0.554% [at 23.6 µM] | activity change, negative = inhibition [2] -10.6% [at 23.8 µM] | activity change, negative = inhibition [3] -0.336% [at 23.6 µM] | activity change, negative = inhibition [5] 0.693% [at 23.6 µM] | activity change, negative = inhibition [7] -9.94% [at 15.8 µM] | activity change, negative = inhibition [8] 8.41% [at 23.6 µM]

CC(C)C(C)(N)C#N (centres undefined)
inactive: Potency [1] | Potency [2] | Potency [3] | Potency [4] | Potency [5] | Potency [6] | Potency [7] | Potency [8]

O=C1CC(=O)NC(=O)N1
inactive: Potency [1] | Potency [2] | Potency [3] | Potency [4] | Potency [5] | Potency [6] | Potency [7] | Potency [8]

CC1NCCOC1c1ccccc1 (centres undefined)
inactive: Potency [1] | Potency [2] | Potency [3] | Potency [4] | Potency [5] | Potency [6] | Potency [7] | Potency [8]

NC(=O)CS(=O)C(c1ccccc1)c1ccccc1 (centres undefined)
inactive: Potency [1] | Potency [2] | Potency [3] | Potency [5] | Potency [6] | Potency [7] | Potency [8]
active: Potency [4] 24.5 µM

CCOC(=O)NC(C)(C)Cc1ccc(Cl)cc1
inactive: Potency [1] | Potency [2] | Potency [3] | Potency [7] | Potency [8]
active: Potency [4] 4.36 µM | Potency [5] 15.5 µM | Potency [6] 6.45 µM

C=CC=O
inactive: Potency [1] | Potency [2] | Potency [3] | Potency [4] | Potency [5] | Potency [6] | Potency [7] | Potency [8]

CCN(CC)CCOC(=O)C(O)(c1ccccc1)c1ccccc1
active: Potency [9] 3.47 µM
inactive: Potency [1] | Potency [2] | Potency [3] | Potency [6]

S=C=S
inactive: Potency [1] | Potency [2] | Potency [3] | Potency [7] | Potency [8]
active: Potency [4] 44.3 µM | Potency [5] 49.7 µM | Potency [6] 39.5 µM

Nc1c(Cl)c(F)nc(OCC(=O)O)c1Cl
inactive: Potency [1] | Potency [2] | Potency [3] | Potency [5] | Potency [7] | Potency [8]

CCCCS(=O)(=O)Cl
inactive: Potency [1] | Potency [2] | Potency [3] | Potency [5] | Potency [6] | Potency [7] | Potency [8]

ClCOCCl
inactive: Potency [1] | Potency [2] | Potency [3] | Potency [4] | Potency [5] | Potency [7] | Potency [8]

CCC(CC)(CNC(=O)CCCO)c1cccc(OC)c1
inactive: Potency [1] | Potency [2] | Potency [3] | Potency [6] | Potency [7]
active: Potency [4] 7.76 µM

C/C(=N\NC(=O)Nc1cc(F)cc(F)c1)c1ncccc1C(=O)O
active: Potency [5] 10 µM and 12.6 µM
inactive: Potency [1] | Potency [2] | Potency [3] | Potency [7] | Potency [8]

CC(C)NCC(O)c1ccc([N+](=O)[O-])cc1 (centres undefined)
inactive: Potency [1] | Potency [2] | Potency [3] | Potency [4] | Potency [5] | Potency [6] | Potency [8]

N[C@@H]1C[C@H]1c1ccccc1
inactive: outcome [1] | outcome [2] | outcome [3] | Potency [7]
active: Potency [5] 19.5 µM
